# Bioassay records as filed in PubChem.
# The list is not random: actives were taken first. Their share in the collection is about 3.7%.
# Ecoli rRNA inh = selective bacterial rRNA inhibition in E. coli; E. coli WT GFP vs humanized-ribosome RFP mutants, fluorescence, 24 h; hits give low values; DMSO median 0, no signal -100; GFP signal change (wild-type ribosome), % (test concentration not listed); 350,000 compounds, 1.6% hits; AID 720706;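 active = significant combined selectivity score with lowered wild-type GFP, culture density cut under 30%, mutant RFP and density less affected; inactive = any of these conditions unmet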
# MITF act = activators of MITF-driven TRPM1 promoter activity in SK-MEL-5 cells. SK-MEL-5 TRPM1-promoter luciferase, 24 h; % of positive control, neutral wells = 0. activation, % at 12.5 µM. 300,000 compounds, 0.75% hits;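 active = mean activation of at least 80% with every replicate also reaching 80%; inconclusive = mean reaches 80% but some replicate falls short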
# Wnt act = activates Wnt/beta-catenin signaling in a reporter cell assay; 300,000 compounds, 1.2% hits; activation, % at 9.35 µM; activator, plate reader; in the data active = activation above about 30%, passing the limit was not always enough; inconclusive = no clear call, values can overlap the other calls
# esBAF inh = SWI/SNF esBAF complex inhibition; mouse ES cells, Bmi1-luciferase knock-in reporter, 24 h; 100% = twice the neutral-well signal; reporter increase, % at 12.5 µM; 350,000 compounds, 2% hits; AID 602393; in the data active = activation above about 40%; inconclusive = no clear call, values can overlap the other calls;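 note: a rise in the Bmi1 reporter signal indicates esBAF inhibition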
# AF4-AF9 inh = inhibitors of human MLL-AF4/AF9 interaction. inhibition, % at 10 µM. AlphaScreen, biotin-AF4 peptide binding to FLAG-AF9. 350,000 compounds, 0.47% hits;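 active = every replicate reaching a set inhibition limit, whatever the replicate mean, cut at about 25% in these data; inconclusive = mean inhibition reaches that limit but some replicates miss it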
# Target sequence (P42568 whole entry, looked up): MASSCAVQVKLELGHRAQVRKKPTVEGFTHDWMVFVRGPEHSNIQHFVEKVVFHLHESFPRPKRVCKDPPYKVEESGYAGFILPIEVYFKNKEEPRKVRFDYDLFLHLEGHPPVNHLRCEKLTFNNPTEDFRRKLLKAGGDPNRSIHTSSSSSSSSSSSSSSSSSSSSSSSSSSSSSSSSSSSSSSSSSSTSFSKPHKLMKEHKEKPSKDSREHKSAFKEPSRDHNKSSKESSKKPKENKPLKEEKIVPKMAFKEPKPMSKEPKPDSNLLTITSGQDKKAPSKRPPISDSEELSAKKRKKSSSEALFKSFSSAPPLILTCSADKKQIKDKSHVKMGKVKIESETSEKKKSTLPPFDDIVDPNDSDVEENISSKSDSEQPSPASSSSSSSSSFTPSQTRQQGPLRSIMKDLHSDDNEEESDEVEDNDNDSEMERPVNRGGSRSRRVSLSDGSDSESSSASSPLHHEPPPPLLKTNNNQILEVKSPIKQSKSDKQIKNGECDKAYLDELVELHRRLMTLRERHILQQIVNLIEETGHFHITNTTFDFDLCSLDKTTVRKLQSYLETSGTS
# A number is an active result; i = inactive; ? = inconclusive; nt = not tested or not shown.
SMILES,Ecoli rRNA inh,MITF act,Wnt act,esBAF inh,AF4-AF9 inh
Cc1ccc(NC(=O)Nc2ccc3c(c2)OCO3)cc1F,i,126,i,nt,i
COc1ccc2oc(=O)cc(C)c2c1,nt,i,nt,nt,nt
COc1cccc(Nc2c(Nc3cccc(OC)c3)c(=O)c2=O)c1,i,i,i,i,i
CC(C)(C)c1ccc(C(=O)Nc2ccc([N+](=O)[O-])cn2)cc1,i,107,nt,nt,i
O=C(Nc1nc(=O)c2ccccc2s1)c1ccccc1,nt,i,39.1,nt,nt
CCCN(Cc1ccccc1)C(=S)NC(=O)c1ccccc1[N+](=O)[O-],-50.6,i,i,nt,i
O=c1c(-c2cnn(-c3ccccc3)c2)coc2cc(O)ccc12,nt,i,nt,105,nt
O=C(NC(=S)Nc1ccc(Br)cc1)C1CCCCC1,i,i,i,i,i
Cc1cc(C(=O)OCC(=O)NC2CCCC(C)C2C)c(C)o1 (stereo not drawn),i,i,i,i,i
C[C@@H]1CN([C@@H](C)CO)C(=O)c2cc(NS(=O)(=O)c3ccc(Cl)cc3)ccc2O[C@H]1CN(C)Cc1ccc(C(=O)O)cc1,i,nt,nt,i,i
Cc1noc(C)c1NC(=O)Nc1cccc2c1O[C@@H](CN(C)C(=O)Nc1ccccc1)[C@H](C)CN([C@H](C)CO)C2=O,i,nt,nt,i,i
CC(C)(C)C(=O)NC(=S)Nc1ccc(C(F)(F)F)cc1,i,i,43,i,nt
Cc1cc2c(cc1C)NC1=C(N2)OC(c2cccc(O)c2)C1=O (stereo not drawn),i,i,i,nt,i
COc1ccc(NC(=O)c2c(Cl)n(C)c3ccccc23)cc1,nt,i,i,59,nt
COC1CCCN(Cc2c(C(=O)N3CCc4ccccc4C3)nc3ccc(Cl)cn23)C1 (stereo not drawn),i,i,i,i,i
COc1ccc(/C(N)=N/OC(=O)Cc2ccc(OC)c(OC)c2)cc1,-26,i,i,i,i
CCCCn1c(CCNC(=O)CC)nc2ccccc21,i,i,i,i,i
C=CCn1c(SCC(=O)NC23CC4CC(CC(C4)C2)C3)nc2cc(C(=O)O)ccc2c1=O,-23,i,i,nt,i
Cn1c(SCc2cccc(Br)c2)nnc1-c1ccccn1,-35,nt,i,i,i
CC1(C)CC(=O)C(C2C3=C(CC(C)(C)CC3=O)Oc3ccccc32)C(=O)C1 (stereo not drawn),-22,nt,i,i,nt
CCOC(=O)c1c(C)[nH]c(O)c1C=Nc1ccccc1,nt,nt,i,i,nt
O=C(CN(c1cccc(Cl)c1)S(=O)(=O)c1ccc(Cl)cc1)NCc1ccccn1,nt,i,i,i,i
Cc1nc2c(ccc3nc(NC(=O)C4CC4)sc32)s1,i,i,i,68,i
CCOc1cc(C(=O)OCC(=O)Nc2ccc(F)cc2Cl)ccc1OCC(=O)N1CCOCC1,i,i,i,i,i
ClC1(Cl)CC1CSc1nnc(-c2ccncc2)o1 (stereo not drawn),-19,nt,i,i,i
SMILES,Ecoli rRNA inh,MITF act,Wnt act,esBAF inh,AF4-AF9 inh
O=C1Nc2ccccc2N=C(c2ccccc2)c2ccccc21,-28.0,nt,i,nt,i
Cc1ccc(-c2cc(N)n(-c3ccccc3)n2)cc1,nt,93,nt,nt,nt
COC(=O)c1ccc(NC(=S)NC(=O)C2CCC2)cc1,i,i,i,nt,i
Cc1ccc2oc(-c3cccc(NC(=O)c4ccccn4)c3)nc2c1,i,nt,37.3,i,i
CC(C)(C)NC(=O)C(c1ccncc1)N(C(=O)CNC(=O)c1ccco1)c1ccc(F)cc1 (stereo not drawn),i,i,i,i,i
COc1cccc(-c2ccc(C3[C@H]4CNC[C@@H]3N4Cc3cc(F)ccc3F)cc2)c1 (stereo partly drawn),i,nt,nt,nt,i
O=C(NC1CCCCC1)N1CC(=O)N2[C@@H](CO)[C@H](c3ccc(-c4cccc(F)c4)cc3)[C@@H]2C1,i,nt,nt,nt,i
C/C(=N\Nc1nnc2c3ccccc3n(C)c2n1)c1ccc(C)o1,nt,i,i,nt,nt
COCCNC(=O)c1ccc2c3n(nc2c1)-c1ccccc1CO3,i,i,i,53,i
CC(C)(C)c1ccc(-c2noc(-c3ccno3)n2)cc1,i,118,i,i,nt
CC1CCc2c(sc3nn[nH]c(=O)c23)C1 (stereo not drawn),i,i,i,i,i
Cc1cccc(N2C(=O)CN(Cc3ccccc3)C2=S)c1,-14.5,i,i,i,i
CCCCOc1ccc(C(=O)Nc2cccc(C)n2)cc1,nt,102.5,nt,i,nt
Cc1ccccc1NC(=O)/C(C#N)=C\c1cc(C)n(-c2ccc(C(=O)O)cc2)c1C,-23,i,i,i,i
CCCc1cc(C(=O)Nc2ccc(F)c(Cl)c2)no1,i,108,i,i,i
CCOC(=O)c1c(C)[nH]c(C(=O)/C(C#N)=C/c2ccc(OC)c(OC)c2)c1C,i,i,i,nt,i
C[C@H](CO)N1C[C@H](C)[C@H](CN(C)C(=O)C2CCOCC2)Oc2ncc(C#CC3(O)CCCC3)cc2C1=O,i,nt,nt,i,i
COc1ccc(C(=O)Nc2nc(CC(=O)NCc3ccc(F)cc3)cs2)cc1,i,i,i,49.9,i
CC(C)n1nnnc1SCC(=O)Nc1ccc2c(c1)OCO2,nt,i,i,i,nt
O=Nc1c2cc3ccccc3[nH]c-2c2ccccc12,i,i,74,i,i
COc1ccc(C(=O)Nc2ccccc2C(N)=O)cc1,nt,83,nt,i,nt
Fc1ccccc1-c1nc2ccccc2[nH]1,i,85,56,nt,i
Cc1cc(NC(=O)c2cccs2)ncc1NC(=O)C(C)C,i,nt,i,i,i
Cc1cnc(C(=O)Nc2ccc(N3CCOCC3)cc2)cn1,nt,i,nt,i,nt
CCCC(=O)N1CCN(c2nc3c(OC)ccc(Cl)c3s2)CC1,-36,i,i,i,i
SMILES,Ecoli rRNA inh,MITF act,Wnt act,esBAF inh,AF4-AF9 inh
CC(=O)Nc1c(-c2ccc3ccccc3c2)nc2ccccn12,i,82,i,57,i
COC(=O)[C@H]1C[C@H](OC(=O)NCc2ccccc2F)[C@@]2(O)CN(S(=O)(=O)c3ccc(C)cc3)CC2[C@H]1C(=O)OC (stereo partly drawn),i,nt,i,i,i
O=S(=O)(Oc1ccccc1/C=N/n1cnnc1)c1ccccc1,i,i,i,nt,i
O=C(N/N=C/c1cccc(O)c1)c1ccc(COc2ccc3c(c2)CCC3)o1,nt,i,nt,52,nt
COCCNC(=O)c1ccc2c3n(nc2c1)-c1ccc(Cl)cc1CO3,i,87,i,63,nt
O=C(NC12CC3CC(CC(C3)C1)C2)c1ccc(-c2ccc(Cl)cc2)o1,i,i,i,nt,i
Fc1ccc(-c2ccc3c(n2)CCCN3Cc2ccccn2)cc1,i,nt,?,nt,i
CCC1=NN(C(=O)c2ccc(Br)cc2)C(O)(c2ccc(C)cc2)C1 (stereo not drawn),-30,i,i,nt,i
O=C(COc1ccccc1)Nc1nnc(C23CC4CC(CC(C4)C2)C3)s1,i,nt,i,48,i
CCCC(=O)Nc1ccc2c(c1)C(=O)N(C)C[C@H](OC)[C@@H](C)CN(Cc1ccc(-c3ccccn3)cc1)[C@@H](C)CO2,i,nt,nt,112,i
CS(=O)(=O)NCCCNc1ccc(C(F)(F)F)cc1[N+](=O)[O-],i,i,i,i,i
